28 compounds from PubChem BioAssay AID485294 (National Center for Advancing Translational Sciences (NCATS), 2010) can be followed below.

Molecules are shown by their SMILES. Screen size: about 370,000 compounds; about 150 (0.041%) were called active. Roughly 14% stayed inconclusive and do not appear here. Calls follow the shape of the dose curve; as a rule, active = well fitted inhibition curve with a large enough effect; inconclusive = small, poorly fitted or top-dose-only effect; inactive = flat fitted curve, though single readings scatter. Only a selection was taken, and actives are over-represented in it overall.
Potency is read from the fitted curve at half-maximal effect.

For the assay, the target named is Beta-lactamase (Escherichia coli (strain K12)) (UniProt P00811). The experiment in a line: qHTS Inhibitors of AmpC Beta-Lactamase (assay with detergent). Also: nearly all actives have a fitted effect of over 25% in size.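 As to activity change, negative = inhibition: 0% = no-compound wells and -100% = no-enzyme wells.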 Conditions: AmpC hydrolysis of nitrocefin, absorbance 480 nm, 0.01% Triton; series mostly up to 114 µM; activity change, negative = inhibition: at the top concentration. On the procedure: NIH Molecular Libraries Probe Production Network [MLPCN] NIH Chemical Genomics Center [NCGC] Assay Provider: Professor Brian Shoichet, UCSF Assay Overview: This aggregation profiling approach exploits the sensitivity of aggregate formation to detergent. Inhibition of b-lactamase is measured in the presence and absence of 0.01% Triton X-100. This particular assay had the prescence of 0.01% Triton X-100. See Pubchem assay "Promiscuous and Specific Inhibitors of AmpC Beta-Lactamase (assay without detergent)" for related screen. Compounds that inhibit only in the absence of detergent are considered likely promiscuous aggregators. A screen of 1,030 compounds was performed in Brian Shoichet's lab in 96-well format. AmpC activity was measured by following the absorbance at 480 nm. Nitrocefin is a chromogenic substrate: while nitrocefin is yellow (lmax 390 nm), the product of its hydrolysis is red (lmax 486 nm, 17,000 M-1). AmpC beta lactamase was provided by Shoichet Lab, UCSF.
Sequence of Beta-lactamase (Escherichia coli (strain K12)) (P00811 whole entry, looked up): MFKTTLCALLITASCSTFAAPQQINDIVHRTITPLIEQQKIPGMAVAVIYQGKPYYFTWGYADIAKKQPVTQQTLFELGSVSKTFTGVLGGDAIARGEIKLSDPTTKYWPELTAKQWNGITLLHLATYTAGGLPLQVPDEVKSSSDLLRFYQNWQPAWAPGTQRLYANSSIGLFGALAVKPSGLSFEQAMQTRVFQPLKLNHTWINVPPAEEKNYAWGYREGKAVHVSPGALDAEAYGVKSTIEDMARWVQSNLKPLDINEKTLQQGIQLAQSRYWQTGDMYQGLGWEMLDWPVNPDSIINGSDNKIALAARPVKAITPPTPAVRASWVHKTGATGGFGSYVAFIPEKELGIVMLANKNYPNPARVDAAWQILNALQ
Buffer: 20 mM phosphate buffer, pH 7.0 Triton X-100: No Detergent screen: 0.0001%, Detergent screen: 0.01%. Reagents/Controls: Buffer in columns 3 and 4 as negative control (no enzyme). 5.3 nM AmpC in columns 1, 2, 5-48. Titration of UCSF compound 9 control (from 10 mM, then 1:2) pin-transferred to column 2. Column 1 is neutral (100% activity). Assay Steps: Six uL of reagents were dispensed to 1536-well Greiner black clear bottom plates. Compounds and controls (23 nL) were transferred via Kalypsys PinTool. The plates were incubated for 15 min at room temperature, and then 2 uL of 800 uM solution of nitrocefin was added to start the reaction. The plates were immediately transferred to and read every 20 seconds for 4 min on ViewLux (Perkin-Elmer) High-throughput CCD imager using 480 nm absorbance protocol. During dispense, reagent bottles were kept submerged into 4 deg C water bath. Keywords: NIH Roadmap, MLSCN, MLI, MLSMR, qHTS, NCGC, AmpC Beta-Lactamase, Aggregation
On the technique in general: qHTS replaces the single test concentration by a dilution series.
Take `CCOc1ccc(/C=C(\C#N)c2nc3ccccc3c(=O)[nH]2)cc1OC`: the “activity change, negative = inhibition” value is -3.18% (inactive).
For `Cc1ccc(NC2=C(Cl)C(=O)OC2OC(=O)c2ccccc2C)cc1` (stereo not drawn), the Potency was 6.31 µM (active).
Take `Cc1ccc2nc(COc3cccc(NC(=O)Nc4ccc(C)c(Cl)c4)c3)cc(=O)n2c1`: the “activity change, negative = inhibition” value was 2.19% (inactive).
With `COc1cccc(N(C(=O)CNC(=O)c2ccco2)C(C(=O)NC2CCCCC2)c2cccnc2)c1` (stereo not drawn), the “activity change, negative = inhibition” value was -8.32% (inactive).
Take `COc1ccc(-c2nc3nc(C)cc(C)n3c2Nc2c(C)cccc2C)cc1`: the “activity change, negative = inhibition” value is 8.99% (inactive).
For the compound `COc1ccc(-c2nc3sc(CCNC(=O)C(C)(C)C)c(C)n3n2)cc1`, the “activity change, negative = inhibition” value is -0.935% (inactive).
As for `CCCNC(=O)CCC(=O)N1Cc2ccccc2Oc2ncccc21`, the “activity change, negative = inhibition” value was 26.6% (inactive).
Same read-out and setting: then `CC1CCCN(c2cc3c(cc2F)c(=O)c(S(=O)(=O)c2cccc(Cl)c2)cn3Cc2ccccc2)C1` (stereo not drawn), with 0.274% (inactive).
As for `CSc1ccc(C2C(C(=O)Nc3ccccc3)=C(C)Nc3nc4ccccc4n32)cc1` (stereo not drawn), the “activity change, negative = inhibition” value is -0.989% (inactive).
On the same count and under the same terms, as for `Cn1cc(C(=O)NCc2ccccc2F)cn1`, the figure is -0.872% (inactive); as for `O=C(Nc1ccc(S(=O)(=O)N2CCC(c3nc4ccccc4s3)CC2)cc1)c1ccccc1F`, 16.5% (inactive); as for `CCOC(=O)c1c(CNCc2ccccc2F)c2sc(C)cc2n1C`, -3.41% (inactive).
For `Cc1ccc(C(=O)NCCSc2c(C)[nH]c3ccccc23)cc1C`, the “activity change, negative = inhibition” value was 9.55% (inactive).
On to `Cc1cccc(-n2ncc(C(=O)N3CCN(c4ccc(Cl)cc4)CC3)c2C2CCN(C(=O)OC(C)(C)C)CC2)c1`, for which the “activity change, negative = inhibition” value was 22.4% (inactive).
Turning to `Cc1ccc(Nc2c(-c3ccc(N(C)C)cc3)nc3nc[nH]n23)cc1`, the “activity change, negative = inhibition” value is 18.3% (inactive).
On to `CCOc1ccc(-c2n[nH]c3c2C(c2ccccc2OC)N(c2ccc(Br)cc2)C3=O)cc1` (stereo not drawn), for which the “activity change, negative = inhibition” value was -2.45% (inactive).
The same measure, in the same setting: then `COc1ccc(Cl)cc1S(=O)(=O)N1CCC(c2ccncc2)CC1`, with 5.01% (inactive); and `COc1ccc(NS(=O)(=O)c2ccc(N3CCOCC3)c(NC(=O)c3ccccc3Br)c2)cc1`, with -2.02% (inactive).
Same read-out and setting: then `COc1ccc(NC(=O)CCN2CCN(CCO)CC2)cc1`, with 1.07% (inactive); and `CCCCn1cc(S(=O)(=O)c2ccc(OCC)cc2)c(=O)c2cc(OC)c(OC)cc21`, with 0.326% (inactive).
In the case of `CCc1ccccc1NC(=O)CSc1nnc([C@@H](NC(=O)OC(C)(C)C)C(C)C)o1`, the “activity change, negative = inhibition” value was -12.6% (inactive).
In the case of `CC(C)(C)c1ccc(C(=O)NCC(c2ccc(Cl)cc2)N2CCOCC2)cc1` (stereo not drawn), the “activity change, negative = inhibition” value was 2.83% (inactive).
Consider `Cn1c(=O)sc2cc(NS(=O)(=O)c3ccc(C(C)(C)C)cc3)ccc21`, for which the “activity change, negative = inhibition” value was 23.6% (inactive).
In the case of `COc1cc(NS(=O)(=O)c2ccc3c(c2)OCC(C(=O)N2CCCC2)O3)cc(OC)c1` (stereo not drawn), the “activity change, negative = inhibition” value was -1.24% (inactive).
As to `Cc1nn(C(=O)c2c(F)cccc2F)c(C)c1S(=O)(=O)N1CCOCC1`, the “activity change, negative = inhibition” value is 11.4% (inactive).
Turning to `CCc1ccccc1NC(=O)Cn1c(=O)n(CC2CCC(C(=O)NCCc3ccccc3)CC2)c(=O)c2ccccc21` (stereo not drawn), the “activity change, negative = inhibition” value was -3.1% (inactive).
For the compound `COc1ccc(CCNc2ncnc3onc(-c4ccc(Cl)cc4)c23)c(OC)c1`, the “activity change, negative = inhibition” value was 9.52% (inactive).
On the same count and under the same terms, as for `O=C(Nc1ccc2nc(SCCOc3ccccc3)sc2c1)c1ccco1`, the figure is 13.9% (inactive).
